According to PubChem BioAssay AID493073 (Broad Institute, 2011):
Hit rate of the full screen: of about 1,200 compounds, about 810 (68%) were called active. The rule behind the calls is not given here. So high a share suggests a set chosen from earlier hits. Only a sample is shown. Potency and affinity values are given separately.

Experiment: TRPM1 promoter luciferase signal decrease, dose response, MITF inhibitor project, cell-based, SK-MEL-5, cherry-picked, set 3 (AID 493073)
Details: SK-MEL-5 TRPM1 promoter luciferase, 24 h; series mostly up to 35 µM

outcome, inactive:
COCCNC(=O)c1cc2sc3ccccc3c2s1
FC(F)(F)Oc1ccc(-c2cn3cccnc3n2)cc1
O=C(CNC(=O)c1ccc(Br)cc1)c1ccccc1
Clc1ccccc1CSc1nnc(-c2ccncc2)o1
Cc1ccc(C(=O)Nc2nc3ccc(Cl)cc3s2)o1
O=C(Nc1nc2ccccc2s1)Nc1ccc(F)cc1F
Cc1ccc2nc(NC(=O)c3ccc(Br)o3)sc2c1
COC(=O)c1ccc(COc2ccc(C)cc2[N+](=O)[O-])o1
COc1ccc2oc3ccc(OC)cc3c(=O)c2c1
Cc1cc(NC(=O)c2ccc(Cl)cc2Cl)no1
O=C(Nc1cccnc1Cl)c1cc(-c2ccco2)on1
CC1CCN(c2ccc(NC(=O)c3cccnc3)cc2)CC1
NNC(=O)Cn1c(SCc2ccccc2)nc2ccccc21
COC(=O)c1ccc(COc2ccc3c(c2)CCC3)o1
O=C(Nc1nc2ccsc2c(=O)s1)C1CCC1
O=C(O)C1CCN(C(=O)OCc2ccccc2)CC1
Clc1ccc(-c2nc(-c3ccncc3)no2)c(Cl)c1
CCOc1ccccc1-c1nc(-c2ccc(C)nc2OC)no1
Cc1ccc(-c2nc(-c3ccncc3)no2)cc1C
Fc1ccccc1-c1nc(-c2ccncc2)no1
O=C(Nc1ccc(Cl)cc1)C1C2CCCCC21 (stereo not drawn)
Cc1ccc(SCCC(=O)N2CCC(C)CC2)cc1
N/C(=N\OC(=O)c1ccccc1Cl)c1cccc([N+](=O)[O-])c1
N/C(=N\OC(=O)c1ccncc1)c1cccc([N+](=O)[O-])c1
CCn1c(=O)c(C(=O)NCc2ccccc2Cl)c(O)c2ccccc21
Cc1ccc(SCc2cn3cc(Cl)ccc3n2)cc1
N/C(=N\OC(=O)c1cccc(F)c1)c1cccc([N+](=O)[O-])c1
Cc1ccccc1OCc1nc2c3cnn(C)c3ncn2n1
Cc1ccc(OCCNCc2ccccc2)c(C)c1
CC(C)(C)c1ccc(OCCn2ccccc2=O)cc1
COc1ccc(NC(=O)c2cc(-c3ccccc3Cl)on2)cc1
O=C1c2ccccc2C(=O)N1CCOc1ccccc1
CC(C)c1nnc(NC(=O)CCC2CCCCC2)s1
CC(C)(C)C1CCC(OC(=O)CN2CCCCC2)CC1 (stereo not drawn)
COc1ccc(C2C(C#N)=C(N)Oc3c2oc(CO)cc3=O)cc1 (stereo not drawn)
O=C(Nc1ccc2ncccc2c1)c1ccccc1Br
CC(=O)c1ccc(N/C=C/C(=O)c2ccc(Br)cc2)cc1
Oc1ccccc1/C=N/Nc1cccc2cccnc12
Cc1ccc2nc(Cc3ccc(N)cc3)oc2c1
CCOc1ccccc1NC(=O)C1C2CCC(O2)C1C(=O)O (stereo not drawn)
COc1ccc(-c2cc(-c3ccc(OC)c(OC)c3)n[nH]2)c(O)c1
COc1ccc(C(=O)NCCSc2ccccc2C)cc1
COc1ccc(C(=O)NCC(=O)c2ccccc2)cc1
COc1cccc(CNc2nc3ccccc3n2C)c1O
Cc1cc(C(F)(F)F)c2c(N)c(C(=O)Nc3cc(C)on3)sc2n1
Cc1cc(C)c2c(N)c(C(=O)N/N=C/c3ccccc3)sc2n1
CCc1cc(C=NC2CCCCC2)c(O)s1
Cc1ccccc1NCc1nc2ccccc2n1C
O=C(NCc1ccco1)c1ccc(COCC(F)(F)F)cc1
CN(C)c1ccc(/C=C/c2cccc[n+]2[O-])cc1
Cc1ccc(O)c(NC(=O)c2ccc3c(c2)C(=O)N(CC(C)C)C3=O)c1
Clc1nccnc1N/N=C/c1ccc(Br)cc1
COc1cccc(/C=N/NC(=O)c2cccs2)c1
N/C(=N\OC(=O)Cc1cccs1)c1ccccc1
O=C(NC1CCCCC1)c1cc2cc(Br)ccc2o1
COc1cccc(-c2ccc3c(N)c(C(=O)NC4CC4)sc3n2)c1
O=C(NC1CCCCCC1)c1cc2ccccc2oc1=O
N#C/C(C(=O)c1ccccc1)=C1/CCCCCN1
CCOc1ccc(N=C(C)C2=C(O)c3ccccc3C2=O)cc1
Cn1c(COc2ccccc2Br)nc2ccccc21
NC(=O)c1c(NC(=O)c2cccnc2)sc2c1CCCCC2
CCOc1cc(/C=N/N=C(N)N)ccc1OCc1ccc(Cl)cc1
Cc1ccc(COc2ccc(C)nc2[N+](=O)[O-])cc1
O=C(Nc1ccc(Cl)cc1)N1CC=CCC1
CC(C)(CO)NC(=O)c1ccc2nc(Cc3cccc(Cl)c3)oc2c1
Cc1ccc(C(=O)c2coc3ccc(O)c(Cl)c23)cc1
OCc1ccc(N=Nc2ccccc2)cc1
Cc1ccc(OCCCCN2CCCCC2)c(Br)c1
O=C(Cc1cccs1)NCc1ccc(Cl)cc1Cl
O=C(CCC(=O)c1ccc[nH]1)c1ccc(Cl)cc1
COc1nc(NC2CCCCC2)nc(NC(C)(C)C)n1
C#Cc1cccc(NC(=O)CSc2nnc(-c3ccc(C(F)(F)F)cn3)o2)c1
COc1ccc(NCc2nc3ccccc3n2C)cc1
Cn1c(COc2ccccc2)nc2ccccc21
COc1cc(CN2CCC(C(=O)NCCC(C)C)CC2)ccc1OCc1ccccc1
COc1ccc(C(=O)Nc2ccc3c(c2)OCCO3)cc1Br
COc1cccc(/C=C/C(=O)c2ccc3c(c2)OCCO3)c1OC
COc1ccc(N(CC(=O)NCC2CCCO2)S(=O)(=O)c2ccccc2)cc1OC (stereo not drawn)
CC(=O)Nc1cccc(-c2nnc(-c3ccccc3)o2)c1
O=C(CN1CCCCC1)Nc1scc2c1c(=O)oc1ccccc12
CCN(CC)CCNC(=O)C1CCN(S(=O)(=O)c2c(C)noc2/C=C/c2ccccc2F)CC1
Cc1cc(/C(N)=N/OC(=O)Nc2ccc(Cl)cc2)no1
Cc1cccc(NC(=O)c2cnn(-c3ccccc3)c2C)c1C
Cc1ccsc1C(=O)OCC(=O)Nc1sccc1C(N)=O
CCCCC(=O)N/C(N)=N/c1nc2ccccc2o1
Cc1ccc(-c2nc(C#N)c(NCc3ccco3)o2)cc1
O=C(NCC1CCCO1)c1cc(-c2ccc(Cl)cc2Cl)on1 (stereo not drawn)
Cc1cccc(-c2nc(C#N)c(NCc3ccco3)o2)c1
O=C(Nc1ccc2nn(-c3ccccc3)nc2c1)c1ccco1
CNc1oc(/C=C/c2cccc(OC)c2)nc1C#N
Cc1cc(Cl)ccc1NC(=O)c1ccc2c(c1)OCO2
CC(C)C(=O)Nc1cccc(NC(=O)c2cc3ccccc3o2)c1
N=c1n(CC(=O)c2ccc([N+](=O)[O-])cc2)c2ccccc2n1Cc1ccc(Cl)cc1
O=C1CN(c2ccccc2)C(=S)N1C(=O)c1ccc(Br)cc1
Cc1c(C=O)c2cc(OCc3ccccc3)ccc2n1C
CC1CCCC(C)N1CCCNC(=O)c1cc2c(s1)-c1ccccc1OC2 (stereo not drawn)
COc1ccccc1/C=C/C=N/NC(=O)c1cccs1
Cc1ccc(SCCSc2ncccn2)cc1
Nc1c(-c2ccccc2)cnc2c(-c3ccccc3)cnn12
CC(C)(C)c1cc(NCCCn2ccnc2)n2ncc(-c3ccccc3)c2n1
c1cc(CSc2nnc(-c3ccc4c(c3)OCO4)o2)ccn1
O=C(Nc1nc2ccccc2s1)c1ccccc1[N+](=O)[O-]
COc1cc(SC)ccc1C(=O)NCCOc1ccccc1Cl
Cc1ccc(NC(=O)Nc2ccccc2)nc1
Cc1cnn(C(=S)NCCc2ccccc2)c1
COc1ccc(C)c2sc(N(CCN(C)C)C(=O)/C=C/c3cccs3)nc12
CN(C)CCCN(C(=O)CCc1ccccc1)c1nc2ccc(Br)cc2s1
O=C(CSC(=S)N1CCCCC1)c1c(F)cccc1F
COC(=O)c1c(C)[nH]c(/C=N/Nc2ccccc2)c1C
COc1ccc(CNC(=O)CN2C(=O)C3C4C=CC(C4)C3C2=O)cc1 (stereo not drawn)
COc1cc(CN2CCC(C(N)=O)CC2)ccc1OCc1ccccc1
O=C(Nc1cc2c(cc1Cl)OCCO2)c1ccco1
CCOC(=O)c1sc(-c2ccccc2)cc1N
Cc1nn2c(N)c(-c3ccccc3)cnc2c1-c1ccccc1
CC(=O)Nc1cccc2c1Cc1ccccc1-2
CN(C)CCNC(=O)COc1ccc(C23CC4CC(CC(C4)C2)C3)cc1
Cc1ccc(-n2ncc3c(SCC(N)=O)ncnc32)cc1C
Cn1c(/C=C/c2ccc(Cl)cc2)nc2ccccc2c1=O
Cc1ccc(OCC(=O)Nc2ccccc2F)cc1
Fc1cccc(Cl)c1CSc1nnc(-c2ccncc2)o1
CSc1nc(N)n2nc(-c3ccc(Cl)cc3)cc2n1
O=[N+]([O-])c1ccccc1OCCOc1ccccc1[N+](=O)[O-]
COc1ccc(NC(=O)Nc2ccc(F)c(F)c2)c(OC)c1
O=C(CCCc1ccccc1)N1CCN(C2CCCCC2)CC1
O=C(c1cc2ccccc2oc1=O)N(Cc1ccccc1)C1CCS(=O)(=O)C1 (stereo not drawn)
N=C1C(c2nc3ccccc3[nH]2)=C(O)CN1C1CCCCC1
c1ccc(OCc2nc3ccccc3[nH]2)cc1
Cc1c(C(=O)N(CCO)Cc2ccccc2)oc2c(F)cccc12
